Outcome and AC50 data for 30 molecules are collected here from PubChem BioAssay (EPA / NIEHS).

The structures appear in SMILES notation. Inconclusive results are not listed. The source made the active and inactive calls. Rule for the calls: active = hit-call score of the fitted dose curve at least 0.9, where 1 is the maximum; inconclusive = response in the unintended direction; inactive = score below 0.9.

Nuclear receptor subfamily 1 group I member 2 (Homo sapiens), sequence (O75469 whole entry, looked up): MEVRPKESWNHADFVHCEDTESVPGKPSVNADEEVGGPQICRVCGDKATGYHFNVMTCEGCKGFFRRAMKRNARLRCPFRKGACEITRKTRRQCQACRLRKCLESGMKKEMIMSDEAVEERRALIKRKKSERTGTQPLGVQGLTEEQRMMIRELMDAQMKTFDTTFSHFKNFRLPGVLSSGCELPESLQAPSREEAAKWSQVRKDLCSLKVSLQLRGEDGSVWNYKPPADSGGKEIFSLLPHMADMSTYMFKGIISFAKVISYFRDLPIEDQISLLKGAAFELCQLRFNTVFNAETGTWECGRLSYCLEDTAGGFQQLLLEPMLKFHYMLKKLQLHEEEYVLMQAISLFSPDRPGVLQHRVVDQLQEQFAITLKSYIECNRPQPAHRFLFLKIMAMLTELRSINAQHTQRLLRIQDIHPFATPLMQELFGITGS

For this assay, the target named is Nuclear receptor subfamily 1 group I member 2 (Homo sapiens) (UniProt O75469). Briefly: NVS_NR_hPXR: NovaScreen (NVS) Nuclear Receptor Binding Assay for human Pregnane X Receptor (PXR) (AID 2283365).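 Note: a drop in FRET signal versus DMSO baseline means the compound binds.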 In short, it runs like this:
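Read-out: TR-FRET, human PXR, 2 h post-dosing, cell-free. Loss of signal vs DMSO taken as binding activity; 25 uM primary, concentration series secondary.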
As to `C[C@]12CC[C@H](O)CC1=CC[C@@H]1[C@@H]2CC[C@]2(C)C(=O)CC[C@@H]12`, the molecule was called inactive. On the same count and under the same terms, the value for `C1CCC(NC2CCCCC2)CC1` was “inactive”. For the molecule `CC1(C)CCC(Cc2ccc(Cl)cc2)C1(O)Cn1cncn1` (stereo not given), the outcome was inactive. In the case of `C=C(C)C(=O)[O][Sn]([CH2]CCC)([CH2]CCC)[CH2]CCC`, the outcome was inactive. `CCOP(=S)(OCC)Oc1nc(Cl)c(Cl)cc1Cl`: the molecule was classed as inactive. For the molecule `C[C@]12CCC(=O)C[C@@H]1CC[C@@H]1[C@@H]2CC[C@]2(C)[C@@H](O)CC[C@@H]12`, the call was inactive. Consider `C=CC#N`, for which the call was inactive. On to `C[C@H]1CCCC(=O)CCC/C=C/c2cc(O)cc(O)c2C(=O)O1`, for which the AC50 is 0.969 µM (active). `Cc1ccccc1C(=O)Nc1cccc(OC(C)C)c1`: the AC50 was 7.03 µM (active).

With `CC12CC1(C)C(=O)N(c1cc(Cl)cc(Cl)c1)C2=O` (stereo not given), the molecule was called inactive.

With `Cc1ccccc1N`, the outcome was inactive. Same read-out and setting: in the case of `[O-][Cl+2]([O-])O` it was “inactive”; in that of `Oc1cccc2cccnc12`, “inactive”; in that of `C[C@@H]1C[C@@H]([C@H](O)CC2CC(=O)NC(=O)C2)C(=O)[C@@H](C)C1`, “inactive”. With `COP(=O)(OC)O/C(=C\Cl)c1cc(Cl)c(Cl)cc1Cl`, the half-maximal activity concentration (AC50) was 25 µM (active). As for `O=C(Nc1ccc2[nH]ccc2c1)c1cc2cc(F)ccc2n1Cc1cccc(F)c1`, the molecule was called inactive. `CC(=O)[O][Hg][c]1ccccc1`: the AC50 was 5.37 µM (active).

In the case of `O=C1C2(Cl)C3(Cl)C4(Cl)C(Cl)(Cl)C5(Cl)C3(Cl)C1(Cl)C5(Cl)C24Cl` (stereo not given), the result was inactive. On the same count and under the same terms, in the case of `NNC(=S)NN` it was “inactive”. In the case of `CC1(C)Cc2cccc(O)c2O1`, the molecule was classed as inactive.

Regarding `Clc1ccc(COC(Cn2ccnc2)c2ccc(Cl)cc2Cl)cc1` (stereo not given), the AC50 was 9.83 µM (active). With `CC(C)(c1ccccc1)c1ccc(O)c(C(C)(C)c2ccccc2)c1`, the result was inactive. On to `CC(C)C1CCC(Cc2ccc(Cl)cc2)C1(O)Cn1cncn1` (stereo not given), for which the AC50 was 15.5 µM (active). Consider `CCOP(=S)(OCC)SCSP(=S)(OCC)OCC`, for which the call was inactive. Regarding `Clc1ccc(C2(Cn3cncn3)CC(Br)CO2)c(Cl)c1` (stereo not given), the half-maximal activity concentration (AC50) was 19.8 µM (active). Take `OCc1ccco1`: the outcome was inactive. Turning to `COc1cc(OC)nc(NC(=O)NS(=O)(=O)c2ncccc2C(=O)N(C)C)n1`, the molecule was classed as inactive.

As to `Fc1ccc(C2(Cn3cncn3)OC2c2ccccc2Cl)cc1` (stereo not given), the molecule was classed as inactive. Turning to `CCC[CH2][Sn]([CH2]CCC)([CH2]CCC)[O]C(=O)c1ccccc1`, the concentration at half-maximal activity (AC50) was 14.6 µM (active). Turning to `CC(C#N)CCC#N` (stereo not given), the result was inactive.

As a reminder, the AC50 is the concentration at which the activity in the assay is half-maximal.
